ClpP mod = qHTS Assay for Activators of ClpP | purified B. subtilis ClpP, FRET peptide cleavage, 20 min | ATP-dependent Clp protease proteolytic subunit (Bacillus subtilis (strain 168)), P80244 | hit rate 1.9% among 340,000 | Potency, µM (series often up to 57.5 µM), for inactives: at the highest dose activity change, negative = active; active = well fitted falling curve with a large enough effect; inconclusive = small, poorly fitted or top-dose-only effect; inactive = no such curve, though single readings can be large or run the other way; note: potency is the fitted concentration of half-maximal effect; the source files actives as falling curves though it sought activators and does not explain the sign; nearly all actives have a fitted effect of over 65% in size
Target sequence (P80244 whole entry, looked up): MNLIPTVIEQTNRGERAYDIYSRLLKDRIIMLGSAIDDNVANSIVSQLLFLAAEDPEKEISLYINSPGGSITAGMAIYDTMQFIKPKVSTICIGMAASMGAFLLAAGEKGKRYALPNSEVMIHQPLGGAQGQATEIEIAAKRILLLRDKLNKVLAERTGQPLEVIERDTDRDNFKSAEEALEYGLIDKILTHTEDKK
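Buffer: 100 mM Tris/HCl pH8, 100 mM KCl, 0.05% low protease BSA, 2.5% glycerol, 0.01% Tween-20. ClpP 10 microg/mL final; 20 min RT; delta FRET normalized to ADEP and DMSO controls.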
GLP-1R agonist = GLP-1 receptor (human) agonism; P43220; Potency, µM (series often up to 45.6 µM), for inactives: at the highest dose activation, usual class: activators; HEK293 GLP-1R CRE-luciferase, luminescence, 4-6 h; cells express a hypersensitive GLP-1R form; hit rate 0.007% among 380,000; note: potency is the fitted concentration of half-maximal effect; % of control where 0% means no effect
Target sequence (P43220 whole entry, looked up): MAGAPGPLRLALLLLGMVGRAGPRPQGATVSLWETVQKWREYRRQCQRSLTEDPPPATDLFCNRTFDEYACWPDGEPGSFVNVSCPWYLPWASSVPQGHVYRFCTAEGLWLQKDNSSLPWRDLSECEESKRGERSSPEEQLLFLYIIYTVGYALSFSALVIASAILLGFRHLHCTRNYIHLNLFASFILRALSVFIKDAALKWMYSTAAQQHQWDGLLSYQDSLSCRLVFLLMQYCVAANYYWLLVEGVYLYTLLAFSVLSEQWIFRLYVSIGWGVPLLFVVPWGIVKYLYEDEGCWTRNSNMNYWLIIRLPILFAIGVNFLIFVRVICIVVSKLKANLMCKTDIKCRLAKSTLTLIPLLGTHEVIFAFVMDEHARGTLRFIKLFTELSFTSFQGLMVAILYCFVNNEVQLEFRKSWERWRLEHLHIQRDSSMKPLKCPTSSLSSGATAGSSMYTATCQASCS
GLP-1R inv ag = GLP-1 receptor (human) inverse agonism; P43220; HEK293 GLP-1R CRE-luciferase, luminescence, 24 h; GLP-1R form is constitutively active; Potency, µM (titrated, usually from 38.3 µM), for the others: top-dose activity change, negative = inhibition, most hits filed as inhibitors; hit rate 1.6% among 410,000; note: potency is the fitted concentration of half-maximal effect; % is set by controls: 0 for no effect and ±100 for the full control effect; nearly all actives have a fitted effect of over 55% in size
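GLP-1R inverse agonism mode: basal reporter luminescence in engineered HEK293 cells measured after one day of compound exposure at 37 deg C, with a 12 min room-temperature detection step.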
DRD3 antagonist = blocks the human D3 dopamine receptor. P35462. D3R cells, DiscoveRx beta-arrestin luminescence, antagonist mode; active compounds read low. max response, negative = inhibition, %. hit rate 2.5% among 360,000; in the data active = max response below about -50%; inconclusive = no clear call, values can overlap the other calls; note: % is set by controls: 0 for no effect and ±100 for the full control effect
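Cells plated overnight at 1500 cells/well, then exposed to library compounds with dopamine controls for 90 minutes at 37 degrees C. DiscoveRx reagent added for 30–60 minutes at room temperature; luminescence read, quantitative HTS format.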
HEK293 tox = cytotoxicity in counter-screen for GLP-1R inverse agonists | HEK293 cAMP-luciferase reporter cells, luminescence, 24 h | Potency, µM (top dose mostly 38.3 µM), for inactives: at the top dose activity change, negative = inhibition, usual class: inhibitors | hit rate 0.13% among 410,000 | AID 624418;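 note: loss of luciferase light is scored as toxicity; potency is the fitted concentration of half-maximal effect; % is set by controls: 0 for no effect and ±100 for the full control effect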
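Quantitative HTS format, 1536 wells, 200 cells/uL seeded. Compounds: 23 nL, 24 h, 37 °C. Detection: luciferase reagent, luminescence at 12 min RT; decreased signal taken as cytotoxic.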
DRD3 agonist = agonists of human D3 dopamine receptor; hit rate 0.58% among 410,000; D3R DiscoveRx beta-arrestin cells, luminescence, 90 min; P35462; max activation, %; in the data active = max activation above about 30%; note: 0% is about no effect
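Agonist mode: compounds and dopamine controls were applied to plated cells for 90 min at 37 degrees C after an overnight attachment at 1500 cells/well. Luminescent read-out followed 30 - 60 minutes at room temperature with DiscoveRx detection reagent.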
Starred values were filed as active, the others as inactive; i = inactive; ? = inconclusive; / = no result given. Only some compounds are listed: those with a hit (about 5.7% of all), similar ones and a draw of the others. Unless noted, calls come from the whole dose curve; as a rule, active = well fitted curve in the direction sought with a large enough effect; inconclusive = small, poorly fitted or top-dose-only effect, or another doubt; inactive = no such curve, though single readings can be large; an effect the other way counts as inactive or inconclusive.

SMILES	ClpP mod	GLP-1R agonist	GLP-1R inv ag	DRD3 antagonist	HEK293 tox	DRD3 agonist
COc1ccc(-c2nc(-c3ccccc3)c(-c3ccc(O)cc3)[nH]2)cc1	5.01µM*	/	?	/	-23.4%	-4.9
Cc1cc(C)n2nc(-c3ccc(F)cc3)cc2n1	?	10.8%	2.8%	-15.1	0.6%	4.2
Cc1cc(=O)n2c3ccccc3n(CC(O)CN3CCOCC3)c2c1C#N (stereo not given)	/	-1.8%	6.1%	17.8	-5.9%	4.0
CN1CCN(Cc2cccc(Oc3ccc(Cl)cc3)c2)CC1	-10.4%	-0.2%	?	-51.8*	33.0%	-35.2
N=c1c2c(-c3ccccc3)c(-c3ccccc3)n(Cc3ccco3)c2ncn1Cc1ccco1	3.1%	-18.7%	8.91µM*	?	?	-9.7
O=C(O)c1cc(NCc2cccs2)ccc1N1CCOCC1	-2.1%	2.9%	-2.2%	0.0	1.5%	-3.2
O=C(Cc1c(F)c(F)c(F)c(F)c1F)Nc1nc(-c2ccccc2)cs1	1.9%	-2.2%	7.08µM*	1.8	?	27.7
COC(=O)C1=CN(Cc2ccc(F)cc2)C=C(C(=O)OC)C1c1cc(OC)c(OC)c(OC)c1	3.5%	6.1%	9.3%	9.7	39.0%	4.7
O=c1c2ccccc2nc(-c2ccco2)n1Cc1ccccc1	-0.4%	?	?	15.3	-12.6%	-6.9
O=C(COc1ccc([N+](=O)[O-])cc1)Nc1cc(S(=O)(=O)N2CCCCC2)ccc1N1CCCCC1	-1.6%	-29.9%	-10.5%	-14.4	-9.0%	-12.1
CCOc1ccccc1CN1CCN(C2CCN(c3ccccc3F)CC2)CC1CCO (stereo not given)	/	1.9%	11.2µM*	-11.1	-3.8%	-13.5
O=C1CCCc2c1[nH]c1ccccc21	-1.2%	-5.1%	6.1%	-17.2	-6.0%	1.7
O=C(NCC1CCCO1)c1ccc2[nH]c3c(c2c1)CCCC3 (stereo not given)	-2.7%	0.3%	-7.3%	-11.8	6.4%	-4.6
CN(C)c1ccnc(Nc2ccccc2)c1C#N	/	0.2%	-0.8%	5.6	-16.5%	7.0
COc1c2ccoc2c(OC[C@@H](O)C(C)(C)O)c2oc(=O)ccc12	-3.0%	9.5%	-0.8%	-1.6	1.9%	5.0
Cc1cc(NCCO)c2cc(O)ccc2n1	15.8µM*	4.1%	18.0%	-6.4	126.6%	-0.1
O=C(N/C=N/OCc1cccc(C(F)(F)F)c1)N1OC[C@@H]2COc3ccc4ccccc4c3[C@@H]21	?	-6.2%	5.62µM*	-7.5	29.3%	0.7
O=c1oc2ccccc2cc1-c1nc2c(s1)CCCC2	35.5µM*	-10.4%	?	27.8	i	21.2
COc1ccc(C(=S)N2CCN(C)CC2)cc1Br	0.1%	1.3%	5.4%	0.0	-7.3%	-10.0
Nc1cc(=O)[nH]c(SCc2ccc(Cl)cc2Cl)n1	-0.4%	16.5%	-5.6%	20.0	-14.2%	30.2*
O=c1c2ccccc2nc(-c2ccoc2)n1CCc1ccccc1	25.1µM*	-1.6%	?	45.9	3.2%	-10.1
N#CCOc1ccccc1CNC[C@H]1O[C@@H](n2cnc3c(=O)[nH]c(N)nc32)[C@H](O)[C@@H]1O	-1.4%	14.6%	22.0%	-8.0	-6.9%	3.8
CCCn1c(=O)c2ccccc2n2c(SCCOc3ccc(Cl)cc3)nnc12	0.5%	2.0%	29.7%	-50.1*	10.0%	-0.9
Cc1ccc(C2Nc3cccc4cccc(c34)N2)s1	-4.3%	-33.2%	117.4%	-60.6*	?	-2.8
COc1ccc(CC(C)N2CCN(c3ccccc3)CC2)cc1OC (stereo not given)	2.0%	-0.4%	0.0%	-146.9*	-8.9%	-17.5
SMILES	ClpP mod	GLP-1R agonist	GLP-1R inv ag	DRD3 antagonist	HEK293 tox	DRD3 agonist
CN1OC[C@@H]2CN(S(=O)(=O)c3ccccc3)[C@H](c3ccccc3Br)C[C@@H]21	-0.5%	-0.4%	10.9%	22.2	0.8%	7.6
O=C(NCc1cccnc1)c1cccc(C(F)(F)F)c1	1.3%	-6.7%	1.5%	-9.4	-2.4%	-17.8
COC(=O)c1ccccc1NC(=O)c1ccccc1OC	1.2%	-5.4%	-22.5%	-15.2	-4.4%	6.3
O=C(O)c1[nH]c2ccc(Cl)cc2c1CC(=O)N1CCN(C(=O)c2ccco2)CC1	-20.4%	-23.6%	8.6%	-8.9	5.1%	3.4
CN1CCC(C)(C(=O)Nc2ccc3c(c2)OCCO3)C1 (stereo not given)	-1.4%	-3.1%	8.7%	18.2	-9.5%	0.4
COc1ccc(-n2c3c(cc(C(=O)NNc4ccccc4)c2=O)C(=O)CC(C)(C)C3)cc1	/	12.4%	1µM*	-4.8	-10.6%	2.5
COc1ccc(CCNC(=O)c2ccc3nc(Cc4ccccc4)oc3c2)cc1OC	0.2%	/	-14.9%	/	-3.9%	6.0
CCOC(=O)c1c(CSc2ccc(CC)cc2)oc2ccc(O)c(CN(C)C)c12	/	18.4%	2.51µM*	-64.3*	?	-7.6
CC(C)C[C@H](NC(=O)[C@H](Cc1ccccc1)n1c(=O)[nH]c2ccccc2c1=O)C(=O)N1CCC(C(=O)O)CC1	?	-1.6%	-2.1%	-12.2	-12.1%	-7.1
CCCCc1cc(=O)oc2c(C)c(OCC(=O)N3CCCC3)ccc12	12.6µM*	-1.5%	-24.3%	-5.2	-5.1%	-0.4
Cc1cc(C(=O)Nc2ncn[nH]2)ccc1[N+](=O)[O-]	0.7%	-2.8%	2.2%	-10.0	12.1%	34.1*
O=C(Nc1cccnc1)c1ccc(CN2CCc3ccccc3C2)cc1	-7.9%	18.5%	0.0%	-74.0*	3.9%	-13.2
O=C(c1cnc(N2CCCCC2)c2ccccc12)N1CCN(c2ccc(Cl)cc2)CC1	25.1µM*	/	?	/	-11.1%	3.6
COc1ccc(/C=C/c2nnc(NC(C)=O)s2)cc1	/	2.9%	?	-20.0	?	6.8
CN(C)c1ccc(NC(=O)CN2CCC(O)(c3ccccc3)CC2)cc1	/	5.6%	-14.0%	-79.0*	2.6%	-17.4
Cc1cccc(CN(CC(=O)N/N=C/c2cccs2)S(=O)(=O)c2ccc(Cl)cc2)c1	-0.7%	1.8%	8.91µM*	1.8	-19.4%	4.5
Cn1cc(CN2CCc3sccc3C2)c(-c2ccccc2F)n1	-5.2%	8.9%	2.7%	-91.2*	-4.0%	-19.5

Screening data as filed in PubChem.
